Bioassay records: PubChem, The Scripps Research Institute Molecular Screening Center
The entries come from a sample that favours hits as a whole.
TTR transcr act: activators of transthyretin transcription; SH-SY5Y TTR promoter Gaussia luciferase, luminescence; 100% = recombinant luciferase protein wells; activation, % at 16.7 µM; 92,000 compounds, 1.3% hits; AID 1117267;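 active = activation above the mean of all tested compounds plus 3 SD, cut at about 9.5% in these data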;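 also: cells exposed to compounds for one day before reading; 0% = median of all test compound wells on the plate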
HuH7 TTR inh: HuH7 TTR transcription inhibition, counter-screen; shares compounds with TTR transcr act; HuH7 TTR promoter-Gaussia luciferase reporter, luminescence; inhibition, % at 16.7 µM; 1,100 compounds, 4% hits; AID 1117279;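 active = average inhibition above the solvent-only control wells' mean plus 3 SD, cut at about 15% in these data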;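 also: 0% = cells with DMSO only and 100% = cells with inhibitor control FD; inhibitors lower well luminescence so higher value means more inhibition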
TTR act confirm: confirmation of human transthyretin transcription activators. shares compounds with TTR transcr act. SHSY5Y TTR promoter Gaussia luciferase, luminescence; 100% = purified Lucia enzyme wells, no cells. activation, % at 16.7 µM. 1,100 tested, under 10 active. AID 1117280;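 active = mean activation above a set limit taken from the earlier primary screen, cut at about 11% in these data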;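 also: 0% = DMSO-treated cells and 100% = recombinant Lucia luciferase without cells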
* marks the source's active call; other numbers are inactive results.

SMILES	TTR transcr act	others
O=C(NCCc1ccccc1)OCc1cn(-c2cccc(F)c2F)nn1	-1.6
Cc1cccc(C)c1NC(=O)CSc1nnc(C)n1-c1ccccc1	-1.8
O=S1(=O)CC(N2CCC(Cc3ccccc3)CC2)CN1Cc1ccc(F)cc1 (stereo not given)	-1.8
Cc1ccc([C@H]2C(C(=O)O)=CC[C@@H](c3ccc(Cl)cc3)N2S(=O)(=O)c2ccc(C)cc2)cc1	-3.3
CCNc1nc(N)c([N+](=O)[O-])c(Nc2cccc(Cl)c2)n1	1.5
CN(Cc1ccccc1)C(=O)OCc1cn(Cc2cc(F)cc(F)c2)nn1	0.6
CC(C)(C)OC(=O)N1CCC(N[C@@H](Cc2c[nH]c3ccccc23)C(=O)NCC(c2ccccc2)c2ccccc2)(C(=O)NC2CCCCC2)CC1	-2.1
O=C(OCc1cn(Cc2cccc(F)c2F)nn1)N1CCOCC1	-1.9
Cc1ccccc1NC(=O)C1Cc2ccccc2CN1C(=O)OCc1ccccc1 (stereo not given)	10.8*	HuH7 TTR inh=-11.7;TTR act confirm=-1.0
CN(CC(=O)Nc1cccc(F)c1)C(=O)c1ccc(OCC2CCCO2)cc1 (stereo not given)	-0.3
Cc1ccccc1Sc1ncnc2onc(C)c12	-3.6
O=c1c2cc3cc4c(cc3nc2ncn1CCc1ccccc1)OCO4	-0.3
CCCCOCCCNC(=O)C[C@H]1C[C@@]2(C(=O)OC)C(=C[C@H](C(C)C)O[C@@H]2C2CC2)N(CCc2ccc(OC)c(OC)c2)C1=O	-0.4
CC1=C[C@]2(CN(CC3CC3)C3=N[C@H](c4ccccc4)CC(=O)N32)n2c(=O)n(-c3ccccc3)c(=O)n2C1	0.8
CCCCC(=O)Nc1ccnc(-c2cccnc2)n1	-0.2
O=C(NCc1ccccc1)NC12CC3CC(CC(C3)C1)C2	5.5
CCC[C@H]1[C@@H](OC(=O)N2CCN(c3ccccc3)CC2)CC[C@@]23CCCN2C(=O)CCC[C@@H]13	-2.1
CC(=O)c1cc(C#N)c(Oc2ccccc2)nc1C	-2.3
Cc1ccc(-n2c(=O)c3c4c(sc3n3c(=S)[nH]nc23)CCC4)cc1	14.7*	HuH7 TTR inh=-8.5;TTR act confirm=2.0
O=C(c1cc2nc(-c3ccccc3)cc(C(F)(F)F)n2n1)N1CCCC1	-1.4
CCOc1ccc(CCNC(=O)c2cc(-c3ccccc3)c(N3CCOCC3)s2)cc1OC	-0.9
COc1ccc(C(=O)Nc2cc(C(=O)O)cc(C(=O)O)c2)cc1Cl	-0.3
CC[C@@]1(c2ccc(C)cc2)C(=O)N(C(=O)OC)N1C(=O)OC	2.5
Cc1cc(/C=N/N2CCN(C)CC2)c(C)n1-c1ccccc1F	9.7*	HuH7 TTR inh=-12.1;TTR act confirm=0.8
O=C1CCN(c2ncccc2[N+](=O)[O-])CC1	11.9*	HuH7 TTR inh=-2.2;TTR act confirm=-0.7
SMILES	TTR transcr act	others
CCOc1ccc(/C=N/n2nnnc2N)cc1O	1.4
O=C(OCc1cn(Cc2ccccc2)nn1)N1CCOCC1	2.1
CCC(C)Sc1ccc([C@H]2N[C@@](CC(C)C)(C(=O)OC)[C@H]3C(=O)N(CC)C(=O)[C@@H]23)cc1 (stereo not given in full)	2.7
COc1ccc(SCCc2nnc(-c3ccccc3)o2)cc1	-0.8
O=C(Nc1ccc(C(O)(C(F)(F)F)C(F)(F)F)cc1)c1ccccc1C(F)(F)F	6.4
C/C(=N\Nc1ccc(Cl)c(C(=O)O)c1)c1ccc2c(c1)OCO2	-0.1
COc1ccccc1OCc1csc(N)n1	23.9*	HuH7 TTR inh=-14.3;TTR act confirm=-0.2
N#Cc1cccc(NC(=O)OC2CC3CC2[C@H]2CCCCN2C3)c1 (stereo not given in full)	-0.8
Nc1ncnc2c1ncn2CCN1CCOCC1	12.5*	HuH7 TTR inh=-5.0;TTR act confirm=-0.3
Cc1ccc2nc(NC(=O)c3ccc4c(c3)OCO4)sc2c1	-1.2
CC(=O)c1ccn(S(=O)(=O)c2ccc(Cl)cc2)c1	1.9
COC(=O)c1ccccc1NC(=O)c1nc2nc(C)cc(C(F)F)n2n1	9.8*	HuH7 TTR inh=-9.4;TTR act confirm=-0.2
CCCCSc1nc(O)c(Cc2ccccc2)c(=O)[nH]1	2.3
COC[C@H]1CCCN1c1ccc2c(c1)O[C@@H]1CCN(C1)S2(=O)=O	0.8
c1ccc(SCc2nc3ccccc3[nH]2)nc1	14.0*	HuH7 TTR inh=-23.0;TTR act confirm=1.3
COc1ccc2[nH]c3c(c2c1)CCN[C@]31C(=O)Nc2ccccc21	0.0
COC(=O)[C@]12C[C@H](CC(=O)N3CCSCC3)C(=O)N(Cc3ccc(Cl)cc3Cl)C1=C[C@H](C1CCCC1)O[C@@H]2C	-0.9
O=C(OC12CCCN(C1)/C(=C/c1cccnc1)C2)c1ccc(F)cc1 (stereo not given)	-1.9
CCCOc1ccc(C(C)=O)cc1Cc1c(O)nc(SC)[nH]c1=O	-1.8
O=C(Nc1ccc2c(c1)OCO2)c1cncc(Br)c1	10.6*	HuH7 TTR inh=-2.8;TTR act confirm=0.1
COc1ccc(CNC(=O)C2(CC3CC(c4ccccc4)=NO3)CCN(C(=O)CCCCCBr)CC2)cc1 (stereo not given)	1.2
COc1cc(CO)ccc1OCC(=O)N1CCc2ccccc21	-1.9
O=C(COC(=O)CNC(=O)c1ccco1)Nc1ccc(Cl)cn1	-2.1
CCCCC(CC)C(=O)Nc1cc(C(=O)NCCC)ccc1N1CCC2(CC1)CC(c1cccc(Br)c1)=NO2 (stereo not given)	1.4
CCN(CC)C(=O)Cn1c2ccccc2c2nc3n(c(=O)c21)CCS3	-1.0
SMILES	TTR transcr act	others
COc1ccc(-c2noc(-c3cccs3)n2)cc1OC	22.3*	HuH7 TTR inh=34.5*;TTR act confirm=-0.6
O=C(CCCCCCCCC(=O)N/N=C/c1ccco1)N/N=C/c1ccco1	0.8
COc1ccc(-c2cc(=O)c3c(C)cc(O)cc3o2)cc1	-2.2
COC(=O)c1cc(-c2cccc3ccccc23)c(=O)n2c1CCC2	-1.0
O=C(C1CC12CCCC2)N1CCC(CO)(Cc2ccccc2Cl)CC1 (stereo not given)	13.0*	HuH7 TTR inh=5.8;TTR act confirm=-0.7
O=C1C[C@@H](O)[C@H](O)c2cccc(O)c21	0.7
CC[C@]12c3[nH]c4cc(-c5ccco5)ccc4c3CCN1C(=O)[C@@H](CC(=O)NCc1ccc(OC)c(OC)c1)C[C@@H]2C(=O)N1CCN(C(=O)C2CC2)CC1	10.4*	HuH7 TTR inh=0.9;TTR act confirm=-0.3
O=C(c1ccccc1)n1ccc2ccc(-c3ccc4ccn(C(=O)c5ccccc5)c4c3)cc21	2.8
COc1ccc(C(=O)N2CCCc3ccccc32)cc1	5.6
COc1cc(-c2c(C(=O)c3ccccc3)[nH]c(N)c2C(N)=O)ccc1O	3.4
COc1ccc(/C=C2\N=C3CCCCCN3C2=O)cc1	2.6
CCC(CC)NC(=O)CSc1nnc(-c2ccc(OC)cc2)n1C(C)C	1.1
CN(C)CCCn1c(NCc2ccc3c(c2)OCO3)nc2ccccc21	10.0*	HuH7 TTR inh=-12.6;TTR act confirm=0.0
Cc1ccc([C@H]2C(C(=O)O)=CC[C@@H](c3cccc(C)c3)N2S(=O)(=O)c2ccc(C)cc2)cc1	3.5
O=C(CNC(=S)N(Cc1ccccc1)Cc1cccnc1)NC1CC1	5.4
COC(=O)[C@]12CCCCC=C1N(Cc1ccc(OC)cc1)C(=O)[C@@H]2CC(=O)NCC1CCCCC1	-1.3
O=C(Cc1ccccc1)NN1C(=O)C2C3C=CC(C4CC34)C2C1=O (stereo not given)	10.5*	HuH7 TTR inh=-12.8;TTR act confirm=-0.6
